Data taken from PubChem BioAssay (Tox21).
Results filed as inconclusive are left out. A call without a number means that no potency is given here. Active and inactive are the calls of the source. The call rests on the fitted dose curve.

test: p53 small molecule agonists, cell-based qHTS assay with human liver microsomes (AID 1963577); settings: HCT-116 p53RE-bla with human liver microsomes, ratio, 16 h; series mostly up to 66 µM
Method in brief: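 In this qHTS, p53 response-element beta-lactamase cells receive test compound together with a microsome/NADPH activating system (0.5 mg/mL final each) and are incubated 16 h at 37 C before LiveBLAzer fluorescence detection.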

| Structure (SMILES) | Potency |
| --- | --- |
| N#CCCO | inactive |
| C=CCSSCC=C | inactive |
| N#Cc1ccc(Cl)cc1 | inactive |
| C=CCc1cc(OC)c2c(c1)OCO2 | inactive |
| c1ccc(-c2cccc(-c3ccccc3)c2)cc1 | inactive |
| c1ccc(NNc2ccccc2)cc1 | inactive |
| O=c1[nH]c2ccccc2n1C1CCN(CCCC(c2ccc(F)cc2)c2ccc(F)cc2)CC1 | inactive |
| CCCCCCCCCCn1cc[n+](C)c1 | inactive |
| OCCSSCCO | inactive |
| CCN | inactive |
| N#Cc1ccc(O)cc1 | inactive |
| NCCOS(=O)(=O)O | inactive |
| O=NN(c1ccccc1)c1ccccc1 | inactive |
| COC(=O)Nc1cccc(OC(=O)Nc2cccc(C)c2)c1 | inactive |
| CC(Br)C(=O)O (stereo not drawn) | inactive |
| O=S1OCC2C(CO1)C1(Cl)C(Cl)=C(Cl)C2(Cl)C1(Cl)Cl (stereo not drawn) | inactive |
| ClC1=C(Cl)C2(Cl)C3C(Cl)C(Cl)CC3C1(Cl)C2(Cl)Cl (stereo not drawn) | inactive |
| ClC(Cl)(Cl)Br | inactive |
| CCN(CC)Cc1nccn1-c1ccc([N+](=O)[O-])cc1C(=O)c1ccccc1Cl | inactive |
| Cl/C=C/CCl | inactive |
| CCCCCCCCSC(=O)Oc1cc(Cl)nnc1-c1ccccc1 | inactive |
| Cc1ccc(N)cc1N | inactive |
| [O-][Cl+]O | inactive |
| OCCOc1ccccc1 | inactive |
| CC(C)Nc1ccc(Nc2ccccc2)cc1 | inactive |
| O=C(CCN1CC1)OCC(CO)(COC(=O)CCN1CC1)COC(=O)CCN1CC1 | inactive |
| CC(C)(C)C(O)(CCc1ccc(Cl)cc1)Cn1cncn1 (stereo not drawn) | inactive |
| CC1COC2(c3ccccc3Cl)c3cc(Cl)ccc3NC(=O)CN12 (stereo not drawn) | inactive |
